Bioassay records from PubChem.
VACV Venus inh = inhibitors of vaccinia virus (Venus reporter). Vaccinia virus Venus reporter expression, fluorescence. 0.46% of 330,000 active. Potency, µM (highest dose often 36.5 µM), hits mostly inhibitors; calls by dose curve; tested in A549 cells; also: nearly all actives have a fitted effect of over 30% in size
Vaccinia mCherry = vaccinia inhibition (mCherry reporter); 0.63% of 310,000 active; Vaccinia virus mCherry reporter infection, fluorescence; AID 720579; Potency, µM (highest dose often 36.5 µM), hits mostly inhibitors; calls by dose curve; tested in A549 cells; also: nearly all actives have a fitted effect of over 35% in size
AmpC inh no detg = AmpC beta-lactamase inhibition without detergent | P00811 | AmpC nitrocefin hydrolysis, absorbance 480 nm, 0.0001% Triton | Potency, µM (titrated, usually from 57.1 µM), usual class: inhibitors | 0.52% of 330,000 active; also: nearly all actives have a fitted effect of over 20% in size
Target sequence (P00811 whole entry, looked up): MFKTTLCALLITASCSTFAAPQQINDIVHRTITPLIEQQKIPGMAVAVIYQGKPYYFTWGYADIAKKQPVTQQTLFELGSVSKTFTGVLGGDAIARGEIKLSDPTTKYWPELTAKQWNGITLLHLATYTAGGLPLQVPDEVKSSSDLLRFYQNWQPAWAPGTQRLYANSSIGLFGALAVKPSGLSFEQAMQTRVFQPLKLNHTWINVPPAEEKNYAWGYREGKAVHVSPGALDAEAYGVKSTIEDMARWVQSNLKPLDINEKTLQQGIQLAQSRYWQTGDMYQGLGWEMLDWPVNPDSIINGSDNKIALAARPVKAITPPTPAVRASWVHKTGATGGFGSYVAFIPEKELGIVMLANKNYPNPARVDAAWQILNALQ
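AmpC (5.3 nM in the dispensed reagent) in 20 mM phosphate pH 7.0 with 0.01% (detergent screen) or 0.0001% Triton X-100 was preincubated with compounds for 15 min at room temperature. Nitrocefin was then added from an 800 uM solution, and hydrolysis was followed at 480 nm.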
AmpC inh detg = blocks E. coli AmpC beta-lactamase in detergent assay | AmpC hydrolysis of nitrocefin, absorbance 480 nm, 0.01% Triton | Potency, µM (doses to about 114 µM), most hits filed as inhibitors | 0.041% of 370,000 active | AID 485294; also: nearly all actives have a fitted effect of over 25% in size
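20 mM phosphate pH 7.0 + 0.01% (detergent screen) or 0.0001% Triton X-100; 5.3 nM AmpC reagent; cpd preinc 15 min RT; nitrocefin (800 uM stock) to start; A480 q20 s × 4 min; Activity was normalised to no-enzyme and no-compound control wells.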
SARS PLP yeast = SARS-CoV PLP inhibition in yeast | S. cerevisiae expressing SARS-CoV PLpro, growth rescue | Potency, µM (highest dose often 32.9 µM), hits mostly activators | AID 485353 | 0.19% of 330,000 active; calls by dose curve; also: nearly all actives have a fitted effect of over 55% in size
AMA1 RON2 block = disrupts binding of P. falciparum AMA1 to RON2; AlphaScreen AMA1-biotinylated RON2 peptide binding; Potency, µM (titrated, usually from 58.2 µM), actives largely listed as inhibitors; 0.2% of 360,000 active; also: nearly all actives have a fitted effect of over 45% in size
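AMA1 (3D7) with his tag at 25 nM final met compounds first, then biotinylated RON2 peptide at 25 nM; detection used donor plus acceptor beads, 10 µg/mL apiece, read by AlphaScreen after 30 min at room temperature.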
Each line names hits and unclear results; the compound was inactive in the other large screens. Compounds with a hit are over-represented: about 1.3% of the library has one in this group of screens. Unless noted, calls follow the shape of the dose curve; as a rule, active = well fitted curve in the direction sought with a large enough effect; inconclusive = small, poorly fitted or top-dose-only effect, or another doubt; inactive = no such curve, though single readings can be large; an effect the other way counts as inactive or inconclusive.

N#CC1=C(N)Oc2c(ccc3cccnc23)C1c1ccccc1 (stereo not given)	none (no result: VACV Venus inh, Vaccinia mCherry)
N#CCC(=O)Nc1ccc(C(=O)NCc2cccc(Cl)c2)cc1	AmpC inh no detg 18µM
COc1ccc(-c2cc(-c3cc(OC)ccc3O)[nH]n2)cc1	VACV Venus inh inconclusive, Vaccinia mCherry inconclusive, AmpC inh detg inconclusive
Cc1ccc(Cl)cc1N1CCN(C(=O)C2CCN(c3nnc(-n4cccc4)s3)CC2)CC1	AmpC inh no detg 1.8µM, AmpC inh detg inconclusive (no result: VACV Venus inh, Vaccinia mCherry)
Cc1ccccc1Cc1nc2cccnc2n1C1CCN(C(=O)CC2NC(=O)c3ccccc32)CC1 (stereo not given)	none (no result: AmpC inh no detg, AmpC inh detg, SARS PLP yeast, AMA1 RON2 block)
O=C(Nc1cccc(C(F)(F)F)c1)Nc1ccc(N2CCCC2)c(S(=O)(=O)Nc2ccccc2Cl)c1	VACV Venus inh 11µM, Vaccinia mCherry 11µM
COc1ccccc1/C=C1\SC(=S)N(CCC(=O)NNC(=O)c2ccccc2O)C1=O	AmpC inh no detg 16µM
O=C(Cn1cc2c(n1)CCCC2)NCc1cccs1	AmpC inh detg inconclusive (no result: VACV Venus inh, Vaccinia mCherry)
O=C(CCCN1C(=O)/C(=C/c2ccccc2Cl)SC1=S)NNC(=O)c1ccccc1Cl	VACV Venus inh inconclusive, Vaccinia mCherry 11µM
COC(=O)c1ccc(Oc2c(C)oc3cc(OCc4cnn(-c5ccccc5)c4)ccc3c2=O)cc1	none
COc1ccc([C@]23Cc4ccccc4C(O2)C2=C(CC(C)(C)CC2=O)O3)cc1	AmpC inh detg inconclusive (no result: VACV Venus inh, Vaccinia mCherry, AMA1 RON2 block)
CSc1cccc(NC(=O)CN(C)S(=O)(=O)c2cnc[nH]2)c1	AMA1 RON2 block 5µM
CC12CCC(C(=O)N/N=C/c3ccc(O)cc3O)(OC1=O)C2(C)C (stereo not given)	Vaccinia mCherry 14.1µM
CC(=O)O[C@H]1C[C@H](O[C@H]2[C@@H](O)C[C@H](O[C@H]3[C@@H](O)C[C@H](O[C@H]4CC[C@@]5(C)[C@H](CC[C@@H]6[C@@H]5C[C@@H](O)[C@]5(C)[C@@H](C7=CC(=O)OC7)CC[C@]65O)C4)O[C@@H]3C)O[C@@H]2C)O[C@H](C)[C@H]1O[C@@H]1O[C@H](CO)[C@@H](O)[C@H](O)[C@H]1O	VACV Venus inh 2.51µM, Vaccinia mCherry inconclusive (no result: AmpC inh no detg, AmpC inh detg, SARS PLP yeast, AMA1 RON2 block)
CCCCc1nnc(SCc2cc(=O)c3cc(C(=O)OCC)ccc3[nH]2)n1C	none (no result: AmpC inh no detg, SARS PLP yeast, AMA1 RON2 block)
CN(C)CCNC(=O)c1ccc(Sc2ccc(Br)cc2)c([N+](=O)[O-])c1	VACV Venus inh inconclusive, Vaccinia mCherry 10µM
COCCNc1nc2cc(-c3ccccc3OC)sc2c(=O)n1C	none (no result: AmpC inh no detg, AmpC inh detg, SARS PLP yeast)
Cc1ccc2nc(-c3ccccn3)c(NC3CCCC3)n2c1	Vaccinia mCherry 13µM, AMA1 RON2 block inconclusive
Cc1ccc(N2CCN(c3ncccc3[N+](=O)[O-])CC2)c(C)c1	AMA1 RON2 block 12.6µM
Cc1cnc(SCC2CCCO2)nc1C1CCCN(Cc2cc3c(cc2Cl)OCO3)C1 (stereo not given)	none (no result: AmpC inh no detg, AmpC inh detg, SARS PLP yeast, AMA1 RON2 block)
N#C/C(=C/c1ccc(-c2ccc(S(N)(=O)=O)cc2)o1)C(=O)Nc1ccccc1	AmpC inh no detg 16µM
O=C(NC(=S)Nc1ccccn1)c1ccc(-c2ccccc2)cc1	Vaccinia mCherry 11µM
CCN(CC)CCNCC1C(=O)O[C@@H]2C[C@@]3(C)CCC[C@H](C)C3=C[C@H]12 (stereo not given in full)	VACV Venus inh 10µM, Vaccinia mCherry 4.5µM
O=S(=O)(Nc1cccc(-c2nc3cccnc3s2)c1)c1ccc2c(c1)OCCO2	AmpC inh no detg 3.2µM, AmpC inh detg inconclusive
CC(=O)NC(c1ccc(C)cc1)c1cc([N+](=O)[O-])c2cccnc2c1O (stereo not given)	VACV Venus inh inconclusive, Vaccinia mCherry 12.6µM
